High-throughput results from PubChem BioAssay.
TIM10 inh: TIM10 yeast growth inhibition. S. cerevisiae TIM10 strain growth, BacTiter-Glo luminescence, 24 h. inhibition, % at 10 µM. actives 1.4% (n = 330,000). AID 463195;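 active = inhibition of 40% or more at the single tested concentration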;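 also: wild-type TIM10 isogenic control strain grown at permissive 25 °C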
EBI2 antag: blocks human EBI2 receptor beta-arrestin signaling; P32249; actives 0.81% (n = 360,000); AID 651636; EBI2 beta-arrestin recruitment, luminescence, 7a,25-OHC stimulated; inhibition, % at 5 µM; in the data active = inhibition above about 38%;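 also: enzyme fragment complementation signal reports receptor beta-arrestin coupling in cells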
Target sequence (P32249 whole entry, looked up, the tested form may be a part): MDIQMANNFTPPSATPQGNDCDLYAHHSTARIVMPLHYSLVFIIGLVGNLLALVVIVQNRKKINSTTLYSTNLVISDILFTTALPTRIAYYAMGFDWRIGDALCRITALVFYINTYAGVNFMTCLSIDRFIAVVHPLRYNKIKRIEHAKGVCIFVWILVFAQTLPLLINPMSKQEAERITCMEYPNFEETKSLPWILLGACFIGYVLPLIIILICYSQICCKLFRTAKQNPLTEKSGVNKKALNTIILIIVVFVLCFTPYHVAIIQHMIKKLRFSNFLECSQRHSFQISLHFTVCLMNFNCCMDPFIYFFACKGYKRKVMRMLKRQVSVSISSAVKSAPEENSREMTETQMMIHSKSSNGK
PfHsp90 yeast 2: reduces growth (ATP signal) of yeast expressing P. falciparum Hsp90; inhibition, % at 9.4 µM; actives 0.32% (n = 310,000); AID 504621; S. cerevisiae expressing PfHsp90, BacTiter-Glo ATP, 48 h; yeast lacking PDR1 and PDR3 efflux regulators;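 active = every replicate shows inhibition above about 80%, whatever the replicate mean, limit read from the data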
tim10-1 inh: inhibits growth of tim10-1 mutant yeast | S. cerevisiae tim10-1 ts strain growth, BacTiter-Glo, 24 h | inhibition, % at 20 µM | actives 2.2% (n = 330,000) | AID 463190;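 active = inhibition of at least 40%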;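 also: mutant grown at 25 °C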
SKKanGAS inh: blocks kanamycin growth of S. pyogenes SKKanGAS strain; BacTiter-Glo, 6 h; inhibition, % at 7.5 µM; AID 1662; actives 1.3% (n = 300,000);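 active = mean replicate score, as percent of positive control median, at least 50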;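 also: strain carries kanamycin resistance gene driven by streptokinase promoter and grows in 40 µg/ml kanamycin; loss of luminescence reflects streptokinase promoter inhibition or plain growth inhibition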
tim23-1 inh: inhibits growth of tim23-1 mutant yeast. inhibition, % at 20 µM. actives 1.3% (n = 330,000). S. cerevisiae tim23-1 growth, BacTiter-Glo luminescence, 24 h;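 active = growth inhibition of the mutant yeast at or above 50%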;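 also: temperature-sensitive mutant grown at 25 °C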
TIM10 conf: confirmation of TIM10 yeast growth inhibitors | actives 63% (n = 4,600) | AID 463215 | inhibition, % at 10 µM | shares compounds with TIM10 inh | S. cerevisiae tim10 strain growth, BacTiter-Glo luminescence, 24 h;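 active = inhibition of yeast growth at or above a set limit in either of two replicates at 10 µM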; also: this counterscreen used the strain with wild-type TIM10
Of the large screens only hits and unclear results are named; the others gave an inactive call (follow-up assays come after a bar, where shown). Compounds with a hit are over-represented: about 4.7% of the library has one in this group of screens.

COc1ccc(/C=C/C(=O)Nc2ccccc2)cc1S(=O)(=O)N1CCOCC1	none
O=C(/C=C/c1ccccc1)Nc1ccc(S(=O)(=O)N2CCOCC2)cc1	TIM10 inh 46 | TIM10 conf 44
CN(C(=S)Nc1ccc(SC(F)F)cc1)C(c1ccccc1)c1ccccc1	TIM10 inh 41.8 | TIM10 conf 40.4
Cc1noc(C)c1CSc1nc2[nH]ncc2c(=O)n1-c1ccccc1	none
c1csc(C2C3=C(Nc4ncnn42)c2ccccc2OC3)c1 (configuration not stated)	TIM10 inh 43.0 | TIM10 conf inactive
CCOC(=O)c1sc(NC(=O)c2ccc(S(=O)(=O)N(C)C)cc2)cc1C	none
COCCCNC(=O)/C(C#N)=C/c1cccc(NC(=O)c2ccccc2Cl)c1	TIM10 inh 45.1 | TIM10 conf 45.5
CC(NC(=S)Nc1cccc(C(F)(F)F)c1)C(C)(C)C (configuration not stated)	TIM10 inh 45 (no result: PfHsp90 yeast 2) | TIM10 conf inactive
C/C(=N\Nc1ccc(S(=O)(=O)N2CCCCC2)cn1)c1cccc(Br)c1	TIM10 inh 41.2 (no result: SKKanGAS inh) | TIM10 conf 45.5
N#CC(Nc1ccccc1)c1ccccc1OCc1ccccc1 (configuration not stated)	TIM10 inh 42 (no result: PfHsp90 yeast 2) | TIM10 conf inactive
Cc1c(C)c2ccc(OC(C)C(=O)N3C[C@H]4C[C@@H](C3)c3cccc(=O)n3C4)c(C)c2oc1=O (some centres not stated)	TIM10 inh 59 | TIM10 conf inactive
CCOc1ccc(CCNC(=O)Cn2c(=O)c3cccn3c3cccnc32)cc1	none
CCCc1ccc(Oc2cn[nH]c2-c2ccc(O)cc2O)cc1	TIM10 inh 44.4, PfHsp90 yeast 2 inconclusive (no result: SKKanGAS inh) | TIM10 conf 71.7
CCNC(=S)N/N=C/c1cc(C)n(-c2ccc(Cl)cc2)c1C	TIM10 inh 50.0 | TIM10 conf inactive
Cc1ccc2nc(Cl)c(CN(C(=O)c3cnccn3)C3CCCCC3)cc2c1	TIM10 inh 41 | TIM10 conf 28
CCC(ONc1ccccc1C(F)(F)F)(C(=O)NN(C)C)c1ccccc1 (configuration not stated)	none (no result: SKKanGAS inh)
Cc1ccc(C(=O)C[n+]2cc(-c3ccc(C)cc3)n3c2CCCCC3)cc1	TIM10 inh 46 | TIM10 conf inactive
O=C(NNC(=O)c1ccco1)c1csc(N2CCOCC2)n1	none
Cc1[nH]c2ccccc2c1C(=O)COC(=O)c1ccc([N+](=O)[O-])s1	TIM10 inh 71.2, SKKanGAS inh 50.6 | TIM10 conf 83.2
CC(C)(C)NC(=O)NC(=O)CN1CCN(C(c2ccccc2)c2ccccc2)CC1	none (no result: SKKanGAS inh)
O=C(c1ccc(Cn2c(=S)[nH]c3ccccc3c2=O)cc1)N1CCN(c2ccccn2)CC1	TIM10 inh 72.9 (no result: PfHsp90 yeast 2) | TIM10 conf inactive
Cc1cccc(NC(=S)N=Nc2c(O)[nH]c3ccccc23)c1	TIM10 inh 41, SKKanGAS inh 97 | TIM10 conf 37
CC(C)c1ccccc1OCCNC(=S)NC(=O)c1cccnc1	TIM10 inh 44.9 (no result: PfHsp90 yeast 2) | TIM10 conf 44.2
CC1(C)C(=O)Nc2ccccc2N1C(=O)COc1ccc(C#N)cc1	none (no result: SKKanGAS inh)
CCn1c(=O)c2cc(C(=O)NCCC(C)C)sc2c2ccccc21	none
Cc1cc(C)cc(C(=O)OCC(=O)NC(=O)NC2CCCC2)c1	TIM10 inh 96 (no result: SKKanGAS inh) | TIM10 conf inactive
COCCNC(=O)C/C(C)=N/NC(=O)C(=O)NC1CCCCC1	none
Cc1nc([N+](=O)[O-])c(Sc2nc3ccccc3n2C)n1Cc1ccccc1	TIM10 inh 40.4 | TIM10 conf 42.4
Clc1ccccc1Nc1nc(-c2cccnc2)cs1	none
Cn1c(Cl)c(C(=O)Nc2ccccc2)c2ccccc21	TIM10 inh 51 (no result: SKKanGAS inh) | TIM10 conf 57
O=C(CCN1C(=O)/C(=C\c2ccccc2F)SC1=S)N1CCCCC1	TIM10 inh 42 | TIM10 conf inactive
Cc1nc(Nc2c(Cl)cccc2Cl)sc1C(=O)Nc1ccccc1	TIM10 inh 44.5 | TIM10 conf inactive
Cc1onc(-c2ccccc2)c1C(=O)Nc1ccc(S(=O)(=O)NC(C)(C)C)cc1	none
COc1ccccc1NC(=O)N(C)C[C@@H]1OCc2cnnn2CCCC(=O)N([C@@H](C)CO)C[C@H]1C	none (no result: TIM10 inh, PfHsp90 yeast 2, tim10-1 inh, SKKanGAS inh, tim23-1 inh)
